{"source": "PubChem BioAssay (Tox21)", "key": {"[1]": {"biological_target": "Voltage-gated inwardly rectifying potassium channel KCNH2 (Homo sapiens) (UniProt Q12809)", "sequence (Q12809 whole entry, looked up)": "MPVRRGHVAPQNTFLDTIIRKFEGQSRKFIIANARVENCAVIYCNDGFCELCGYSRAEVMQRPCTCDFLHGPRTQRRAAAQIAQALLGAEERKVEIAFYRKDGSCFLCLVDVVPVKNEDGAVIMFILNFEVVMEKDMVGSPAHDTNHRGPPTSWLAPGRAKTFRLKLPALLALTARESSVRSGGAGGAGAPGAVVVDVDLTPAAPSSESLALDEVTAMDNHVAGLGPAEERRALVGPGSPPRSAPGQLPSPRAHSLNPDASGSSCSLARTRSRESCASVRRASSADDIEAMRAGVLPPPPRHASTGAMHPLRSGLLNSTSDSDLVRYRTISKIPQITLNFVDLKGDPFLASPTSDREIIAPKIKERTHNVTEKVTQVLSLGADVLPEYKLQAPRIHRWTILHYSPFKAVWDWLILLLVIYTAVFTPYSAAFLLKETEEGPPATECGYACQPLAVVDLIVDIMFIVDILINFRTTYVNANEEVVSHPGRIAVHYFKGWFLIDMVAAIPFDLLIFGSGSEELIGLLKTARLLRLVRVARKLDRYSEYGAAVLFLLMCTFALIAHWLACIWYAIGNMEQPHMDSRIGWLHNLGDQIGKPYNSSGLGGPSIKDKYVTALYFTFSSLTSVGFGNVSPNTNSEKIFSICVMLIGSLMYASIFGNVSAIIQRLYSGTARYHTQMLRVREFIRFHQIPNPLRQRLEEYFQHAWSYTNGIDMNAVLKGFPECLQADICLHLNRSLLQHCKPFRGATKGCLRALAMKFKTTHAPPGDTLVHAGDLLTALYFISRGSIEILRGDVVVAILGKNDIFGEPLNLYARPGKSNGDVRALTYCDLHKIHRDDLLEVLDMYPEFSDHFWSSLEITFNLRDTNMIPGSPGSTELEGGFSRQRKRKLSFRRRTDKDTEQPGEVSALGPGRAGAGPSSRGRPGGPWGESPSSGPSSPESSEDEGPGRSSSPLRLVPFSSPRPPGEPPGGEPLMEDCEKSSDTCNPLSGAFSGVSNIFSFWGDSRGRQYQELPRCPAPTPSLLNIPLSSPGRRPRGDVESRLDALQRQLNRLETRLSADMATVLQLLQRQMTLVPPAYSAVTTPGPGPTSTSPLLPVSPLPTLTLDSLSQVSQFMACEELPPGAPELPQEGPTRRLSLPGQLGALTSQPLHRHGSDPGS", "assay": "Human Ether-a-go-go-Related Gene (hERG) channel small molecule antagonists: fluorescence cell-based qHTS assay (AID 1671200); as to activity change, negative = inhibition: series mostly up to about 77 µM", "how_it_was_run": "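Thallium flux as potassium surrogate: FluxOR II dye loaded 1 h at room temperature into hERG-expressing U2OS cells, then stimulus buffer added after 10 min. Kinetic 480 nm excitation/540 nm emission read, 2 min.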"}, "[2]": {"biological_target": "Cytochrome P450 3A4 (Homo sapiens) (UniProt P08684)", "sequence (P08684 whole entry, looked up)": "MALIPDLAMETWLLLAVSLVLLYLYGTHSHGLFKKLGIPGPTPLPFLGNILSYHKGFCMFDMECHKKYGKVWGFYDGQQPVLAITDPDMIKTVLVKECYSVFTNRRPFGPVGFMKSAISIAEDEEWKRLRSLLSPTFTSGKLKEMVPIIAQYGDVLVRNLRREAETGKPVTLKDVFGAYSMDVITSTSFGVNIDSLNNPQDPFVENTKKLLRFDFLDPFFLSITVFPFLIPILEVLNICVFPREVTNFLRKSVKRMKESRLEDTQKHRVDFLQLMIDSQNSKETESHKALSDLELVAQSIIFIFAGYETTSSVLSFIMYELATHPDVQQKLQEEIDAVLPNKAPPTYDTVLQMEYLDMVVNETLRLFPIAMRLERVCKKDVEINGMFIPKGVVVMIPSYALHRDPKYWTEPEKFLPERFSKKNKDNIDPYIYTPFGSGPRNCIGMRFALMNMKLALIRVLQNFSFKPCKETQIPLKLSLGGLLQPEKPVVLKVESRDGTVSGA", "assay": "Cytochrome P450 Family 3 Subfamily A Member 4 (CYP3A4) small molecule antagonists: luciferase reporter qHTS assay (AID 1671201); as to activity change, negative = inhibition: series mostly up to about 120 µM", "how_it_was_run": "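Recombinant human CYP3A4 converts a proluciferin substrate to luciferin over 1 h at room temperature after NADPH regeneration solution is added (compound preincubated 10 min); detection reagent stops reaction, luminescence read 20 min later as relative units.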"}}, "note": "Results filed as inconclusive are left out. A call without a number means that no potency is given here. Activity calls are given as the source filed them. Calls follow the shape of the dose curve; as a rule, active = well fitted curve in the direction sought with a large enough effect in the repeat runs; inconclusive = weak or mixed curves; inactive = no such curve, though single readings can be large; an effect the other way counts as inactive or inconclusive. Also: nearly all actives have a fitted effect of over 50% in size. Potency is read from the fitted curve at half-maximal effect.", "data": [{"smiles": "CO[Si](CCC1CCC2OC2C1)(OC)OC", "note": "(stereo unspecified)", "values": [{"measurement": "Potency", "setting": "[1]", "result": "inactive"}, {"measurement": "Potency", "setting": "[2]", "result": "inactive"}]}, {"smiles": "C=C(C)C(=O)OCCC[Si](Cl)(Cl)Cl", "values": [{"measurement": "Potency", "setting": "[2]", "result": "12.7 µM (active)"}]}, {"smiles": "CN(Cc1cc(Br)cc(Br)c1N)C1CCCCC1", "values": [{"measurement": "Potency", "setting": "[1]", "result": "10.7 µM (active)"}, {"measurement": "Potency", "setting": "[2]", "result": "inactive"}]}, {"smiles": "OCCN1CN(CCO)CN(CCO)C1", "values": [{"measurement": "Potency", "setting": "[1]", "result": "inactive"}, {"measurement": "Potency", "setting": "[2]", "result": "inactive"}]}, {"smiles": "CCO[Si](CCCSSSSCCC[Si](OCC)(OCC)OCC)(OCC)OCC", "values": [{"measurement": "Potency", "setting": "[1]", "result": "inactive"}, {"measurement": "Potency", "setting": "[2]", "result": "2.83 µM (active)"}]}, {"smiles": "Cc1cc(C)c(C=O)c(C)c1", "values": [{"measurement": "Potency", "setting": "[1]", "result": "inactive"}, {"measurement": "Potency", "setting": "[2]", "result": "inactive"}]}, {"smiles": "CCCCCCCCCCCC(=O)N(CC)CC", "values": [{"measurement": "Potency", "setting": "[1]", "result": "inactive"}, {"measurement": "Potency", "setting": "[2]", "result": "inactive"}]}, {"smiles": "CC(=O)Oc1ccc(C2(c3ccc(OC(C)=O)cc3)C(=O)Nc3ccccc32)cc1", "values": [{"measurement": "Potency", "setting": "[1]", "result": "inactive"}, {"measurement": "Potency", "setting": "[2]", "result": "inactive"}]}, {"smiles": "CC1=C(/C=C/C(C)=C/C=C/C(C)=C\\C=O)C(C)(C)CCC1", "values": [{"measurement": "Potency", "setting": "[2]", "result": "30 µM (active)"}]}, {"smiles": "N[C@@H](CSSC[C@H](N)C(=O)O)C(=O)O", "values": [{"measurement": "activity change, negative = inhibition", "setting": "[1]", "result": "-0.819% [at 0.29 µM] (inactive)"}, {"measurement": "activity change, negative = inhibition", "setting": "[2]", "result": "5.27% [at 0.435 µM] (inactive)"}]}, {"smiles": "CCC(=O)CC(C)CC", "note": "(stereo unspecified)", "values": [{"measurement": "activity change, negative = inhibition", "setting": "[2]", "result": "-0.0732% [at 0.435 µM] (inactive)"}]}, {"smiles": "O=C(NO)c1ccccc1", "values": [{"measurement": "Potency", "setting": "[1]", "result": "inactive"}, {"measurement": "Potency", "setting": "[2]", "result": "inactive"}]}, {"smiles": "O=S(=O)(O)c1cc(S(=O)(=O)O)c2ccc3c(S(=O)(=O)O)cc(S(=O)(=O)O)c4ccc1c2c43", "values": [{"measurement": "activity change, negative = inhibition", "setting": "[2]", "result": "10.6% [at 23.6 µM] (inactive)"}]}, {"smiles": "CCCCCCCCCCCCN(CCO)CCO", "values": [{"measurement": "Potency", "setting": "[2]", "result": "inactive"}]}, {"smiles": "Cc1c(C(=O)O)cccc1[N+](=O)[O-]", "values": [{"measurement": "Potency", "setting": "[1]", "result": "inactive"}, {"measurement": "Potency", "setting": "[2]", "result": "inactive"}]}, {"smiles": "CCN(CC)c1cccc(C)c1", "values": [{"measurement": "Potency", "setting": "[1]", "result": "inactive"}, {"measurement": "Potency", "setting": "[2]", "result": "inactive"}]}, {"smiles": "C=CC(=O)OCCOCC(CC)(COCCOC(=O)C=C)COCCOC(=O)C=C", "values": [{"measurement": "Potency", "setting": "[1]", "result": "inactive"}, {"measurement": "Potency", "setting": "[2]", "result": "0.932 µM (active)"}]}, {"smiles": "C=C[C@](C)(O)CC[C@@H]1[C@@]2(C)CCCC(C)(C)[C@@H]2CC[C@@]1(C)O", "values": [{"measurement": "Potency", "setting": "[2]", "result": "5.03 µM (active)"}]}, {"smiles": "CCCCOc1ccc(C(=O)CCN2CCCCC2)cc1", "values": [{"measurement": "Potency", "setting": "[2]", "result": "inactive"}]}, {"smiles": "O=C[C@H](O)[C@H](O)[C@H](O)CO", "values": [{"measurement": "Potency", "setting": "[1]", "result": "inactive"}, {"measurement": "Potency", "setting": "[2]", "result": "inactive"}]}, {"smiles": "CCCC(C)CCC(C)=O", "note": "(stereo unspecified)", "values": [{"measurement": "Potency", "setting": "[2]", "result": "inactive"}]}, {"smiles": "CCCCCCCC(C)=O", "values": [{"measurement": "Potency", "setting": "[1]", "result": "inactive"}, {"measurement": "Potency", "setting": "[2]", "result": "inactive"}]}]}
